Screen size: about 360,000 compounds; about 1,300 (0.36%) were called active. Rule as the data show it: active = inhibition above about 34% (passing the limit was not always enough); inactive = the rest. The entries come from a sample that favours actives as a whole.

C-X-C chemokine receptor type 6 (Homo sapiens), sequence (O00574 whole entry, looked up): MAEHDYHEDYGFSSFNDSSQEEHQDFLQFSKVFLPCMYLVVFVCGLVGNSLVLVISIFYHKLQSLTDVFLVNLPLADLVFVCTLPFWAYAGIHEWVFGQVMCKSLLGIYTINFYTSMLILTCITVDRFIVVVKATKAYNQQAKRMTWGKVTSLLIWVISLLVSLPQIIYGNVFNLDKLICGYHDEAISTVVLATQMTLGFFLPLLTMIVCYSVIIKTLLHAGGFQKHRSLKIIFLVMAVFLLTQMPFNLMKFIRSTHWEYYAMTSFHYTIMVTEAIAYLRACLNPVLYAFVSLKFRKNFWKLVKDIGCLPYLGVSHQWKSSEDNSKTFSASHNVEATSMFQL

The assay concerns the target C-X-C chemokine receptor type 6 (Homo sapiens) (UniProt O00574). As to the kind of experiment: CXCR6 receptor inhibitors, primary screen, cell-based, beta-arrestin, luminescence, CHO-K1 PathHunter, 1536-well (AID 602244).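 Also: antagonist mode with CXCL16 agonist at 10 nM final; 0% = 10 nM CXCL16 with DMSO and 100% = unstimulated wells without agonist.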 As to conditions: at 20 µM, stronger effect = higher value.
A word on the inhibition: it is the relative decrease from the control value, in per cent. In the case of `Cc1cc(C)c(C)c(S(=O)(=O)N[C@@H](C)C(=O)OC(C)C(=O)NC(N)=O)c1C` (stereo not given in full), the inhibition is 7% (inactive).

Regarding `Cc1ccc(N2C(=O)SC(N(CC(=O)O)c3ccc(C)cc3)C2=O)cc1` (stereo not given), the inhibition was 4% (inactive).

As for `COC(=O)c1ccc(S(=O)(=O)N2CCC(c3nc4ccccc4o3)CC2)cc1`, the inhibition is 1.2% (inactive).

With `Cc1ccc(C(=O)NC2CCN(C(=O)Nc3ccc(F)cc3)CC2)cc1`, the inhibition was -6% (inactive).

For `COC(=O)c1ccccc1N=NNc1ccc([N+](=O)[O-])cc1`, the inhibition is -5.2% (inactive).

Regarding `O=C(c1ccccc1)C(Cn1cncn1)C(Sc1ccccc1)c1ccccc1` (stereo not given), the inhibition is 5.2% (inactive).

As for `CN(CC(=O)Nc1ccc(F)cc1)CC(=O)Nc1ccc(Cl)c(S(=O)(=O)N2CCOCC2)c1`, the inhibition is -1% (inactive).

For `COc1ccc(-c2csc(Cc3nc(O)cs3)n2)cc1`, the inhibition was 66.9% (active).

Regarding `O=[N+]([O-])c1ccc(N=NNc2ccc([N+](=O)[O-])cc2)cc1`, the inhibition was 39.7% (active).

For the compound `Nc1nc(Nc2ccccc2F)nc(NC2CCCCC2)c1[N+](=O)[O-]`, the inhibition was -0.8% (inactive).

On to `Cc1c(NC(=O)C(C)Oc2cccc(Cl)c2)c(=O)n(-c2ccccc2)n1C` (stereo not given), for which the inhibition was -5% (inactive).

Regarding `Cc1ccc(-n2[nH]c(C)c(/C=N/N3C(=O)c4cccc5cccc(c45)C3=O)c2=O)cc1`, the inhibition is 48.5% (active).

Regarding `O=C1C=CC(=O)N1c1ccc(N2CCCCC2)cc1`, the inhibition is 74.7% (active).

Take `CCCNC(=O)c1onc(CSc2ccc(F)cc2)c1C(=O)NC(C)C`: the inhibition was 2.3% (inactive).

`COc1ccc(S(=O)(=O)N(C)CC(=O)N2CCCC2)cc1Cl`: the inhibition was -1.8% (inactive).

On to `COc1cc(NC(=O)Nc2ccc(C)cc2)cc([N+](=O)[O-])c1`, for which the inhibition was 2.8% (inactive).

For `NC(=O)C1(Nc2ccc([N+](=O)[O-])cc2)CCCC1`, the inhibition was 1.8% (inactive).

In the case of `COC(=O)c1cc(OC)c(OC)cc1NC(=O)C1CCCO1` (stereo not given), the inhibition was 0.8% (inactive).

Take `Cc1ccc2c(c1)N(CC(=O)NCCc1ccc(Cl)cc1)C(=O)c1cccnc1O2`: the inhibition is -3.1% (inactive).

Regarding `COc1ccccc1-c1cc(NC(C)=O)c2ncc(-c3ccc(F)cc3)n2c1`, the inhibition was 8.7% (inactive).

Turning to `CC(=O)Nc1cc(-c2ccc(N3CCN(C)CC3)cc2)cn2c(-c3cccc(C(=O)N(C)C)c3)cnc12`, the inhibition was -6.6% (inactive).

Consider `CC(C)OC(=O)CN1C(=O)C(=O)c2ccccc21`, for which the inhibition was 68% (active).

Regarding `Nc1nc2c(ncn2[C@@H]2O[C@H](CNCc3ccc(OCCCN4CCOCC4)cc3)[C@@H](O)[C@H]2O)c(=O)[nH]1`, the inhibition was -4.2% (inactive).

As to `CCc1nc2c(OCCOc3ccccc3)cccn2c1N(C)C(=O)c1ccccc1F`, the inhibition is 4.8% (inactive).

For `O=C(Cc1ccccc1)N1CCN(S(=O)(=O)c2ccc([N+](=O)[O-])cc2)CC1`, the inhibition is -15.5% (inactive).

Consider `CCN(CC)CCn1c(/N=C/c2cc(Br)ccc2O)nc2ccccc21`, for which the inhibition is 0.9% (inactive).

Consider `Nc1ccccc1SC(C[N+](=O)[O-])c1ccccc1` (stereo not given), for which the inhibition was 43.8% (active).

`COCCCNC(=S)NNC(=O)C(O)(c1ccccc1)c1ccccc1`: the inhibition was 14.6% (inactive).

Consider `O=C1C(Cl)=C(Oc2ccccc2)C(=O)c2ccccc21`, for which the inhibition was 104% (active).

In the case of `CC(C)c1ccc(S(=O)(=O)N2CCC3(CC2)OCCO3)cc1`, the inhibition was -0.4% (inactive).

As for `CSCCC(NC(=O)COc1ccccc1)C(=O)OCC(=O)c1cc2ccccc2o1` (stereo not given), the inhibition is 37.7% (active).

Turning to `O=C(C1CC(=O)N(c2ccc(F)cc2)C1)N1CCN(c2ccccc2)CC1` (stereo not given), the inhibition was 7% (inactive).

On to `CCCCc1nc2cc(C(=O)N3CCCCC3CCO)ccc2o1` (stereo not given), for which the inhibition is 4% (inactive).

For `CC(=O)N1c2ccc(S(=O)(=O)N3CCCC(C(=O)Nc4cccc(F)c4)C3)cc2CC1C` (stereo not given), the inhibition was -11.7% (inactive).

With `N#Cc1c(NC(=O)c2ccc(N3CCOCC3)c([N+](=O)[O-])c2)sc2c1CCCC2`, the inhibition is 15.6% (inactive).

For `C/C(=N\NS(=O)(=O)c1ccc(Cl)cc1)c1ccc(NC(=O)c2ccco2)cc1`, the inhibition is 0.1% (inactive).

Turning to `CCCCS(=O)c1snnc1C` (stereo not given), the inhibition is -4.7% (inactive).

On to `Cc1cc(OCCOc2cccc3cccnc23)c(C)cc1Cl`, for which the inhibition is -1.8% (inactive).

With `O=[N+]([O-])c1c(NCCO)cc(Sc2nc3ccccc3s2)c2nonc12`, the inhibition was 94.3% (active).

As for `Cc1noc(C)c1C(=O)N(CC(=O)NC1CCCC1)Cc1ccccc1F`, the inhibition is -0.5% (inactive).

Turning to `c1ccc(-n2cccc2)c(N2CCCCC2)c1`, the inhibition is -7.4% (inactive).

Consider `O=S(=O)(NCc1ccccc1Br)c1ccccc1Br`, for which the inhibition is 4.3% (inactive).

`O=C1CCC(=O)N1CCC(=O)N(C(=O)NC1CCCCC1)C1CCCCC1`: the inhibition is 0% (inactive).

Turning to `CCCCN(CCCC)C(=O)CCS(=O)(=O)c1ccc2c(c1)n(C)c(=O)c(=O)n2C`, the inhibition was -7.5% (inactive).

For `Cc1ccc(S(=O)(=O)CCC(=O)OCC(=O)N(C)Cc2ccccc2)cc1`, the inhibition is 0.4% (inactive).

As for `C[C@H]1CN([C@@H](C)CO)C(=O)c2cc(C3=CCCCC3)cnc2O[C@@H]1CN(C)C(=O)Cc1ccccc1`, the inhibition is -0.7% (inactive).

Take `O=C(COC(=O)c1cccc(Br)c1)Nc1cccc2c1C(=O)c1ccccc1C2=O`: the inhibition is -9.2% (inactive).

Turning to `O=S(N1CCCCCC1)C12CC3CC(CC(C3)C1)C2` (stereo not given), the inhibition was -6.4% (inactive).

`CCN(CC)C(=O)CC1(c2ccccc2OC)CCOC(C(C)C)C1` (stereo not given): the inhibition was 6.3% (inactive).

As to `Cc1cccc(NC(=O)Cn2cc(C(=O)c3ccco3)c3ccccc32)c1`, the inhibition is 4.5% (inactive).

For the compound `Cc1ccc(/C=N/NC(=O)CSc2nc3ccccc3o2)cc1`, the inhibition was -6.5% (inactive).

As for `CCOCCCN1C(=O)C2C(C(=O)Nc3ccc(OCC)cc3)C3C=CC2(O3)C1C(=O)NC1CCCCC1` (stereo not given), the inhibition is 74.4% (active).

For the compound `CCCNC(=O)C1(C)CCCN(C(=O)c2oc3ccccc3c2C)C1` (stereo not given), the inhibition is 6.5% (inactive).

Take `Cc1ccc(/C=N/NC(=O)C(NC(=O)c2ccccc2)c2n[nH]c(=O)c3ccccc23)cc1` (stereo not given): the inhibition is -2.3% (inactive).

As to `O=C(Nc1ccccc1)c1nnsc1S(=O)(=O)c1ccc(Cl)cc1`, the inhibition was 96.4% (active).

The values are drawn from PubChem BioAssay AID602244 (Sanford-Burnham Center for Chemical Genomics, 2012).
